Most compounds without a hit are left out; they make up all but 2.7% or so of the library.
NadD inh: inhibitors of Staphylococcus aureus NadD. purified NadD enzyme, colorimetric absorbance read-out. inhibition, % at 20 µM. hit rate 0.78% among 360,000. AID 602399; in the data active = inhibition above about 26%
MPTP inh: blocks calcium-induced mitochondrial swelling | isolated mouse mitochondria, Ca2+ swelling absorbance, 30 min | inhibition, % at 10 µM | hit rate 1.4% among 360,000 | AID 602449;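 active = inhibition of 50% or more, scaled per plate between neutral and stimulator controls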;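 also: 0% = DMSO wells given calcium and 100% = 1 mM EGTA wells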
aDG glyco act: increases alpha dystroglycan glycosylation | AID 624168 | activation, % at 10 µM | hit rate 0.22% among 360,000 | Pro5-aDG cells, alpha-DG glycosylation AlphaScreen (IIH6); 0% Pro5, 100% B10-LARGE cell signal;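 active = activation of at least 8% versus controls, or a plate z-score of at least 8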;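 also: Pro5 are CHO cells carrying HIG-tagged alpha-DG that lacks glycosylation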
H9c2 TAG inh: triacylglycerol accumulation inhibition; H9c2 cells, Nile Red lipid (TAG) fluorescence; cells loaded with 200 µM oleic acid; inhibition, % at 12.5 µM; hit rate 0.66% among 230,000; AID 651582;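 active = pattern-corrected inhibition of lipid staining of at least 50% with the nuclear-stain viability signal not falling by more than 50%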;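 also: 0% = DMSO wells and 100% = triacsin C control wells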
Starred values were filed as active, the others as inactive; · = not tested or not shown.

SMILES	NadD inh	MPTP inh	aDG glyco act	H9c2 TAG inh
COc1cc(/C=C2\C(=N)N3N=C(S(C)(=O)=O)SC3=NC2=O)cc(OC)c1OCCOc1cccc(C)c1	32*	3	0	·
Oc1ccc(C23CC4CC(CC(C4)C2)C3)cc1O	35*	0	0	·
COc1ccccc1/C=C1\S/C(=N/NC(=O)c2cccc(Br)c2)NC1=O	38*	15	0	0
CCOc1cc(/C=C2\C(=N)N3N=C(S(C)(=O)=O)SC3=NC2=O)ccc1OCCOc1cccc(OC)c1	31*	10	0	·
COc1ccc(Nc2nc(Nc3ccc(OC)cc3)nc(-n3[nH]c(=O)c(C)c3C)n2)cc1	30	0	0	57*
CC(C)(C)C(=O)OCc1ccc(C2=CC(=O)CC(C)(C)C2=O)cc1	-6	-2	0	-11
O=C(N/N=C\c1cc([N+](=O)[O-])ccc1N1CCCC1)c1ccccn1	6	2	0	-15
O=C(N/N=C/C=C\c1ccco1)c1ccccn1	5	3	0	7
CC1=C(C)C(=O)C(N2CCOCC2)=CC1=O	11	2	5.3*	14
O=C(c1cc(C2CC2)nc2ccccc12)N1N=C(C(F)F)CC1(O)C(F)F (configuration not stated)	1	16	0	·
COc1ccccc1-n1cnc2cc(NCc3cccs3)ccc21	1	-1	0	58*
Cc1cc(NC(=O)COC(=O)C(C)Oc2ccc(Cl)cc2Cl)no1 (configuration not stated)	-4	0	0	·
CCOC(=O)[C@]12CCCC=C1N(CCC1=CCCCC1)C(=O)[C@H](CC(=O)NCc1cccs1)C2	·	0	0	·
O=C(Nc1nc2c(Br)cccc2s1)C1CC1	-6	3	0	-4
CCOC(=O)c1c(NC(=O)C2c3ccccc3Oc3ccccc32)sc(C(=O)N(CC)CC)c1C	19	1	1	81*
CC1(C)CC[C@]2(C(=O)n3ccnc3)CC[C@]3(C)[C@H](C(=O)C=C4[C@@]5(C)C=C(C#N)C(=O)C(C)(C)[C@@H]5CC[C@]43C)[C@@H]2C1	43*	-3	0	112
CCOc1ccc(NS(=O)(=O)c2ccc3[nH]c(=O)cc(C(=O)O)c3c2)cc1	2	2	0	2
Cc1ccnc(NC(=O)c2ccc([N+](=O)[O-])s2)c1	-6	-1	8.4*	16
CC(=O)NC(c1cc(Cl)c2ccccc2c1O)C(C)C (configuration not stated)	-2	1	0	-4
CC1=CC(C)(C)Nc2ccc(OC(=O)CCN3C(=O)c4ccccc4C3=O)cc21	-6	0	0	54*
Cc1cccc(OCC(=O)OC(C)CN2CCCCC2)c1 (configuration not stated)	-6	0	0	8
CC(C1SC(=S)NC1=O)C1SC(=S)NC1=O (configuration not stated)	4	-2	0	2
CC1CCC2(CC1)NC(=O)N(CC(=O)NC(=O)Nc1ccc3c(c1)OCCO3)C2=O (configuration not stated)	0	2	0	-7
COc1ccc(C(=O)NC(C)c2cccnc2)cc1S(=O)(=O)N(C)Cc1ccccc1 (configuration not stated)	1	-1	0	5
CN1CCN(c2ccc(Cl)cc2NC(=O)c2cc(=O)[nH]c3ccccc23)CC1	-8	-2	0	19
SMILES	NadD inh	MPTP inh	aDG glyco act	H9c2 TAG inh
CC1CN(C)CCC1OC(=O)c1ccccc1 (configuration not stated)	-1	0	0	11
COc1ccc(/C=C/C(=O)Nc2ccccc2C(=O)O)cc1	-1	1	0	-12
O=C(/C=C/c1ccc(Cl)c([N+](=O)[O-])c1)Nc1ccc(NC(=O)c2ccco2)cc1	4	6	-1	13
COc1cc2c(cc1NC(=O)CN1C(=O)NC3(CCc4ccccc43)C1=O)oc1ccccc12 (configuration not stated)	36*	1	0	55*
COc1cnc(-c2ccccn2)nc1NC(C)C	0	-6	7.1*	-10
COc1cc(/C=C2\SC(=S)N(CCCCC(=O)O)C2=O)ccc1OS(=O)(=O)c1ccc(C)cc1	23	-2	6.9*	4
O=C1C(Cc2ccccc2)Nc2ncnc(N3CCN(c4ccccc4)CC3)c2N1Cc1ccccc1 (configuration not stated)	15	1	0	27
Cc1ccc(-c2nn(-c3ccccc3)cc2/C=C2\SC(=S)N(CC(=O)O)C2=O)cc1	41*	13	0	-6
O=C(O)CCCCCN1C(=O)/C(=C/c2cn(-c3ccccc3)nc2-c2cccs2)SC1=S	31*	9	0	8
CN(C)CCOc1ncnc2c1oc1ccccc12	-5	-2	0	·
CCn1nc(C)c(CN2CCC(C(=O)Nc3cccc(-c4cccc(F)c4)c3)CC2)c1C	-7	-1	8.0*	·
N#CC1=C(N)n2c(s/c(=C\c3ccco3)c2=O)=C(C#N)C1c1ccco1 (configuration not stated)	50*	9	0	19
COc1ccccc1OCCNC(=O)CN1C(=O)NC2(CCCC2)C1=O	-1	-2	0	-65
Cc1cc(C)c2nc(-c3ccccn3)cc(C(=O)Nc3ccc(S(=O)(=O)Nc4onc(C)c4C)cc3)c2c1	41*	0	0	·
C[C@@H]1CN([C@@H](C)CO)C(=O)CCCn2nncc2CO[C@H]1CN(C)Cc1ccc2c(c1)OCCO2	-5	-1	0	-8
COc1ccc([C@H]2[C@H](C(=O)OC(C)(C)C)N3N=Cc4ccccc4C3C23C(=O)c2ccccc2C3=O)cc1OC (some centres not stated)	7	0	9.9*	·
Cc1ccc(O)c(C(=O)c2cnc3c(c2)c(=O)n(C)c(=O)n3C)c1	3	0	0	·
Cc1ccc(/C=C2\CCC3=C2OC(N)=C(C#N)C3c2ccc(C)cc2)cc1 (configuration not stated)	46*	0	0	-30
N=c1oc2c3c4c(cc2cc1C(=O)Nc1ccccc1)CCCN4CCC3	31*	2	0	-121
COc1ccc(C2=Nn3c(nnc3-c3ccccc3OC)SC2)cc1OC	6	0	0	60*
O=C(CP(=O)(c1ccccc1)c1ccccc1)N/N=C/c1cc(Br)cc(Br)c1O	44*	-6	0	·
CC1C(c2ccc3c(c2)OCO3)c2cc3c(cc2OC1N1CCOCC1)OCO3 (configuration not stated)	7	1	0	-45
COc1ccc(N(/N=C2\Sc3ccccc3C2=O)C(C)=O)cc1	-5	1	1	24
O=C(NCCc1ccccc1)c1ccc2nc(-c3ccco3)c(-c3ccco3)nc2c1	40*	5	0	-6
CC1CCCCC1NS(=O)(=O)c1ccc2c(c1)CC(=O)N2C (configuration not stated)	3	0	0	·
SMILES	NadD inh	MPTP inh	aDG glyco act	H9c2 TAG inh
CC(C)c1ccc(/C=c2\sc3n(c2=O)C(N)=C(C#N)C(c2ccc(C(C)C)cc2)C=3C(N)=O)cc1 (configuration not stated)	25	-1	0	124
CCn1c(SCC(=O)Nc2ccc3c(c2)c2ccccc2n3CC)nnc1-c1ccco1	63*	11	0	·
COc1ccc(OCC(=O)NNC(=S)NC(=O)c2ccc(Br)o2)cc1	4	2	0	7
COc1cccc(Nc2nc(C(N)Cc3ccccc3)cs2)n1 (configuration not stated)	2	2	2	20
CC(C)OCCCNc1ncnc2c1[nH]c1ccccc12	-7	24	5.4*	·
Cc1[nH]c2c(C)cccc2c1CCNC(=O)c1ccc2c(c1[N+](=O)[O-])C(=O)c1ccccc1C2=O	35*	0	-1	52*
